# An excerpt weighted towards active compounds, which were near 7.3% of everything screened.
# Luc counter = Kinase-Glo luciferase inhibition (counter-screen) | Potency, µM (series often up to 38.3 µM), inactives show at the top dose activity change, negative = inhibition, actives largely listed as inhibitors | 200,000 tested, 0.28% active | Q27757 | Kinase-Glo luciferase, ATP luminescence, 8 min; further: on the % scale 0 is the no-effect control and ±100 the full control effect; nearly all actives have a fitted effect of over 60% in size
#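 Kinase-Glo luciferase light output from ATP and luciferin was measured with 10 uM ATP, within the enzyme's linear range. Buffer: 50 mM imidazole pH 7.2, 50 mM KCl, 7 mM MgCl2, 0.01% Tween 20, 0.05% BSA; luminescence read after 8 min at ambient temperature.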
# Rab9 promoter act = Rab9 promoter activation; Huh7 Rab9 promoter-luciferase reporter, luminescence, 24 h; Potency, µM (top dose mostly 9.22 µM), without a hit: at the highest dose activation, negative = inhibition, hits mostly activators; 320,000 tested, 2.8% active; further: % of control where 0% means no effect; nearly all actives have a fitted effect of over 60% in size
#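 Measured in stably transfected Huh7 cells bearing a Rab9 promoter–luciferase construct: 24 h compound treatment at 37 °C, followed by luminescence detection.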
# NPC1 promoter act = NPC1 promoter activation; Huh7 NPC1 promoter luciferase reporter, 24 h; Potency, µM (titrated, usually from 9.22 µM), without a hit: at the highest dose activation, most hits filed as activators; 320,000 tested, 2.4% active; AID 485313; further: % of control where 0% means no effect; nearly all actives have a fitted effect of over 60% in size
#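 Readout is luciferase luminescence, reflecting NPC1 promoter activation in stably transfected Huh7 cells after 24 h compound exposure at 37 °C in reduced-serum medium with 10% FBS.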
# FLuc modulator = counter-screen for miR-21 project: firefly luciferase inhibitors or activators; purified FLuc, Km substrates, luminescence inhibition; Potency, µM (highest dose often 57.5 µM), for the others: at the highest dose activity change, negative = inhibition, most hits filed as inhibitors; 360,000 tested, 6.9% active; AID 588342;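 further: plate controls were vehicle for no effect and reference inhibitor for full effect; nearly all actives have a fitted effect of over 55% in size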
# Target sequence (P08659 whole entry, looked up): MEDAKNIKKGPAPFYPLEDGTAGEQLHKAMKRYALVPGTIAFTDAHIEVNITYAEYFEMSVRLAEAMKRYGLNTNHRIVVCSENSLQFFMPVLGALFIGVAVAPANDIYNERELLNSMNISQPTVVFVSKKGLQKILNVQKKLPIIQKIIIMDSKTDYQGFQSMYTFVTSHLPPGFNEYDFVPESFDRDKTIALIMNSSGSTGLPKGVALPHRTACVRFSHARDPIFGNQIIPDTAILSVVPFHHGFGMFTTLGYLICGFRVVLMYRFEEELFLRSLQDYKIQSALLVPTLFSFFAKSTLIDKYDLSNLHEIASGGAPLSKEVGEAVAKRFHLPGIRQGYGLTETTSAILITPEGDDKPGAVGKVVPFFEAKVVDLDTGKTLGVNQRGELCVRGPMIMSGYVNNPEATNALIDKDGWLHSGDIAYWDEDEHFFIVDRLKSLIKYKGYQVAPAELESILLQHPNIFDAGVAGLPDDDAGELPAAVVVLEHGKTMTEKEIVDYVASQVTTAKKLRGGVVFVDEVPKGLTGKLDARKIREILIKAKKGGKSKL
#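 Biochemical qHTS of compounds, final roughly 60 µM downward over six points, against 10 nM purified firefly luciferase using Km concentrations of substrates (10 uM D-luciferin, 10 uM ATP) in Tris acetate pH 7.5 buffer; luminescence output.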
# ELG1 genotoxic = induces genotoxicity in HEK293T cells with luciferase-tagged ELG1; AID 504466; HEK293T ELG1-luciferase reporter, luminescence, 16 h; 330,000 tested, 1.3% active; Potency, µM (top dose mostly 46 µM), for the others: at the highest dose activity change, positive = activation, most hits filed as activators; further: % of control where 0% means no effect; nearly all actives have a fitted effect of over 60% in size
#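 Luminescence read-out: rising ELG1-luciferase signal, reflecting elevated ELG1 protein under genetic stress, flags genotoxic compounds. Cells were treated for 16 hr at 37 °C before ONE-Glo detection.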
# SMN2 splice up = SMN2 splice variant enhancement; 210,000 tested, 2.8% active; Potency, µM (series often up to 46.1 µM), for the others: at the highest dose activity change, positive = activation, hits mostly activators; HEK293 SMN2-luciferase splicing reporter, luminescence, 30-36 h; further: % of control where 0% means no effect; nearly all actives have a fitted effect of over 55% in size
#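 qHTS luciferase splicing reporter: luminescence rises when SMN2 exon 7 is included in transfected HEK293 cells. Compound exposure lasted 30-36 h at 37C, with 4.5 mM final sodium butyrate as control, followed by a ONE-Glo read.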
# An asterisk follows results filed as active; ? = inconclusive; · = no result shown; [ ] = another dose, or the depositor's remark. The call rests on the fitted dose curve; in most records, active means well fitted curve in the direction sought with a large enough effect; inconclusive means small, poorly fitted or top-dose-only effect, or another doubt; inactive means no such curve, though single readings can be large; an effect the other way counts as inactive or inconclusive. Potency means the concentration at half of the fitted maximal effect.
SMILES,Luc counter,Rab9 promoter act,NPC1 promoter act,FLuc modulator,ELG1 genotoxic,SMN2 splice up
O=C(N/N=C/c1ccc(-c2ccc(Br)cc2)o1)c1ccc2c(c1)OCO2,0.5%,?,1.2%,-2.9%,9.9%,-12.8%
CC(=O)c1cccc(NC(=O)c2ccc3c(c2)CCCC3)c1,·,3.98µM*,2.51µM*,1.35µM*,13.6%[9.26 µM],·
CC(=O)Nc1ccc(C(=O)Nc2cc(C)on2)cc1,·,10.5%,5.4%,-3.5%,11.0%,·
CC(C)(C)C(=O)NCC(c1ccc2c(c1)OCO2)N1CCOCC1 (stereo unspecified),·,·,·,2.0%,·,·
Cn1c(=O)c2sccc2n2c(CCC(=O)N3CCN(c4cccc(Cl)c4)CC3)nnc12,·,·,·,0.0%,·,0.8%
O=C(Nc1ccccc1)c1cc2ccccc2c(=O)s1,-6.2%,2.82µM*,?,10.7µM*,-4.5%,?
CN(C)c1nc(N)nc(CSc2nc3cc(Cl)ccc3o2)n1,-0.9%,?,?,?,7.31µM*,3.7%
COc1ccccc1N1CCN(S(=O)(=O)c2c(C)sc3ncn(CC(=O)N(C)c4ccc(Cl)cc4)c(=O)c23)CC1,·,·,·,-1.1%,·,-3.1%
CCC(C)S(=O)(=O)c1oc(-c2cccs2)nc1S(=O)(=O)c1ccccc1 (stereo unspecified),·,·,·,·,·,-66.1%
COC(=O)c1ccc(NC(=S)NNC(=O)c2ccccc2)cc1,0.9%,0.5%,5.1%,23.9µM*,-3.0%,·
Cc1nc2c(oc3ccccc32)c(=O)o1,-4.0%,1.5%,-2.1%,21.3µM*,?,16.6%
Cc1cnn(C(=O)c2cc(-c3ccccc3)nc3ccccc23)c1,-4.2%,7.6%,1.7%,16.9µM*,-3.0%,7.3%
CCc1ccc(-c2nc(SCC(=O)NC3CC3)n[nH]2)cc1,·,15.1%,-2.4%,13.5µM*,?,·
O=c1[nH]c(Cc2ccccc2)nc2c1oc1ccccc12,0.4%,13.8%,1.2%,-6.2%,2.4%,2.9%
Cc1cc(C)n(-c2nc(-c3cccc(Cl)c3)cs2)n1,-4.3%,?,?,10.7µM*,?,17.6%
CCOC(=O)Cc1c(C)nc2c(-c3ccc(Cl)cc3)cnn2c1C,1.5%,-0.9%,1.4%,26.9µM*,4.8%,-5.9%
c1csc(-c2noc(COc3ccc4c(c3)CCCC4)n2)c1,-1.7%,2.82µM*,3.98µM*,10.7µM*,18.4µM*,12.6µM*
NS(=O)(=O)c1ccc(CCNc2nc3c(-c4cccc(F)c4)nnn3c3ccc(Cl)cc23)cc1,·,·,·,-3.9%,·,20.3%
Cn1c(-c2ccc(S(=O)(=O)N3CCCC3)cc2)csc1=Nc1ccc(Cl)c(Cl)c1,·,·,·,-0.6%,·,-10.6%
Cc1cc(C)cc(NC(c2cccc(Cl)c2)c2nnc(-c3ccccc3)o2)c1 (stereo unspecified),·,·,·,-17.4%,·,8.2%
CCc1ccc(/C=N/NC(=O)Cc2cccn2C)cc1,·,?,?,23.9µM*,15.1%,·
Cc1cccc(-n2ncc3c(NCCCO)ncnc32)c1,-1.7%,1.12µM*,2.51µM*,6.75µM*,3.66µM*,11.2µM*
OCc1cn(-c2ccccc2)nc1-c1cc2ccccc2o1,3.9%,1.26µM*,2.51µM*,1.69µM*,?,7.94µM*
CCOc1ccc(/C=C2/SC(=O)NC2=S)cc1,0.7%,?,25.4%,16.9µM*,6.7%,?
Cc1ccc(-c2nc(N/N=C/c3ccccc3[N+](=O)[O-])c3ccccc3n2)cc1,-29.4%,3.55µM*,1.58µM*,0.757µM*,20.5%,?
Cc1c(Cl)ccc2sc(NC(=O)C3CC3)nc12,·,10.3%,20.3%,?,6.9%,·
CC(C)c1nn2c(=O)cc(COC(=O)c3cccs3)nc2s1,·,·,·,10.7µM*,·,·
Cc1ccnc(SCC(=O)c2ccc(Br)s2)n1,-1.1%,18.4%,-1.2%,-7.0%,3.7%,14.9%

# Screens (PubChem BioAssay)
